Screening results: PubChem BioAssay, Broad Institute
The list is not random: actives were taken first. Their share in the collection is about 2.7%.
EWS-Fli inh – EWS/Fli-driven NR0B1 reporter inhibitors, primary screen, A673 cells, NR0B1 luciferase, luminescence, MLPCN library. viability-normalised. inhibition, % at 12.6 µM. 350,000 compounds, 0.67% hits;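 active = mean inhibition of at least 50% after viability correction, with every replicate also passing that limit; inconclusive = mean reaches 50% but only one of two replicates passes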;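 note: firefly luciferase signal divided by Alamar Blue viability fluorescence both relative to DMSO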
PAX8 inh HTS – inhibitors of PAX8-driven TPO luciferase reporter, primary screen, RMG-I cells, single concentration. SteadyGlo, 24 h. inhibition, % at 12.6 µM. 360,000 compounds, 1.2% hits. AID 652154, 2013;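 active = mean replicate inhibition at least 60% with every replicate also reaching 60%; inconclusive = only one of the two criteria is met; inactive = mean below 60% and not all replicates reaching 60%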;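 note: luciferase light reporting Pax8 driven TPO promoter activity; plate controls were median of neutral control wells for no effect and mitoxantrone controls for full effect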
CFTR F508del cor – F508del CFTR correction, initial screen, CFBE line, single point; CFBE cells, YFP halide quenching; stimulated with forskolin plus potentiator P3; % fluorescence drop versus neutral controls; activity (quench increase), % at 7.58 µM; 350,000 compounds, 0.36% hits;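 active = mean added fluorescence quench of at least 8% versus neutral control, with both replicates also reaching 8%; inconclusive = only one of the mean or replicate conditions met; inactive = mean below 8% and not both replicates reaching 8%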;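 note: cells transiently co-express mutant CFTR-F508del with the halide-sensitive YFP; corrector assay measuring rescue of mutant channel to the surface after 24 h compound exposure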
Env fusion inh – inhibitors of HIV-1 Env-driven cell-cell fusion, primary screen, HeLa-JRFL effector, CEM21 target cells, luciferase. inhibition, % at 12.3 µM. 360,000 compounds, 1.1% hits;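 active = mean replicate inhibition score of at least 50 and every replicate individually at or above 50; inconclusive = only one of the two criteria met; inactive = mean below 50 and not all replicates reaching 50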;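 note: 0% = plate neutral controls and 100% = maraviroc near 300 nM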
INS-1E GSIS act – GLuc luminescence reporter in INS-1E cells, primary screen for activators of glucose-dependent secretion of insulin | INS-1E GLuc reporter insulin secretion, 2-3 h | activation, % at 16.6 µM | 370,000 compounds, 0.61% hits | AID 743287, 2014;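 active = lowest replicate activation of at least 40%, so every replicate reaches that level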;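 note: 0% = median of neutral control wells and 100% = median of IBMX positive control wells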
PGC1a acetyl inh – inhibitors of PGC1a acetylation signal, primary screen, cell-based, U2OS, AlphaScreen, inhibitor mode; AlphaScreen anti-acetyl-lysine; with virally co-expressed GCN5 acetyltransferase; inhibition, % at 15.6 µM; 350,000 compounds, 0.17% hits; AID 651687, 2012;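 active = every replicate shows inhibition of at least 40%; inconclusive = mean inhibition at least 40% but some replicate below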;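 note: 0% = neutral control wells and 100% = positive control wells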
An asterisk follows results filed as active; ? = inconclusive; nt = not tested or not shown; [ ] = remark or other dose.

SMILES	EWS-Fli inh	PAX8 inh HTS	CFTR F508del cor	Env fusion inh	INS-1E GSIS act	PGC1a acetyl inh
CCOC(=O)c1cnc2ccc(OC)cc2c1NCc1ccccc1	-1	-17	2	nt	-2	0
COc1ccc(-c2oc3ccc(N4CCOCC4)cc3c2C#CCO)cc1	31	23	2	?	-6	-20
C[C@@H]1CCCCO[C@H](CN(C)C(=O)Nc2cccc3ccccc23)[C@@H](C)CN([C@H](C)CO)C(=O)c2cc(NS(=O)(=O)c3ccc(F)cc3)ccc2O1	14	-1	-2	4[16.7 µM]	-29	-7
CCOC(=O)c1c(C)n(-c2ccc(C)cc2)c2ccc(OCC(O)CN3CCN(C)CC3)cc12 (stereo unspecified)	7	28	-4	26	122*	nt
COc1ccc(CN(C)C[C@H]2Oc3ccc(NC(=O)Cc4cn(C)c5ccccc45)cc3CC(=O)N([C@H](C)CO)C[C@@H]2C)cc1	6	19	3	nt	-10	-2
C[C@H](CO)N1C[C@H](C)[C@H](CN(C)C(=O)c2cccc(F)c2)Oc2ncc(-c3cccnc3)cc2C1=O	-8	nt	0	-28[16.7 µM]	12	9
COc1ccc(-c2ccc(C)cc2)cc1[C@H]1[C@@H]2C=CCC[C@@]2(C)C(=O)N1Cc1ccccc1	6	4	-2	30	13	-8
COCCNC(=S)N(C)[C@H]1C[C@H]2c3[nH]c4cccc(-c5ccccc5)c4c3CCN2C(=O)[C@H]1[C@H](C)O	27	0	-4	59*	-18	nt
O=C(Nc1nc(-c2cccs2)cs1)c1cccc(S(=O)(=O)N2CCCCC2)c1	nt	33	nt	69*	nt	nt
NS(=O)(=O)c1ccc(Sc2nc3ccccc3s2)c([N+](=O)[O-])c1	25	78*	3	73*	nt	1
Cc1ccnc(NC(=O)CCC(=O)c2cccs2)c1	78*	?	-1	40	6	nt
COC(=O)[C@]12C[C@H](CC(=O)NCc3cccc4ccccc34)C(=O)N(CCC3=CCCCC3)C1=C[C@H](C(C)(C)C)O[C@@H]2C	12	7	2	87*	-8	nt
Cc1nn(C)cc1C(=O)Nc1cc(Oc2ccc(Cl)cc2)cc([N+](=O)[O-])c1	10	nt	3	nt	-12	1
Cc1cccc(N(C)S(=O)(=O)c2ccc(-c3cnc(C4CC4)o3)cc2)c1	58*	99*	1	-119	-21	nt
CN(c1ccc(O)cc1)c1nc(-c2cccs2)cs1	-75	-210	13*	-141	-2	-1
O=C(/C=C/c1ccc(Br)cc1)c1ccc(NC2=NCCCS2)cc1	-6	5	1	-36	0	nt
CCOc1ccccc1NC(=O)c1ccc2ccccc2c1	-18	24	3	-5	14	88*
N=C1/C(=C/c2cccn2Cc2ccc(Cl)cc2)C(=O)N=C2SC=CN12	nt	nt	nt	63*	148*	nt
CC(=O)c1c(C)oc2c1C(=O)c1ccccc1C2=O	nt	10	nt	13	9	nt
O=C(C[C@H]1C=C[C@H](NC(=O)c2cccc(F)c2)[C@@H](CO)O1)NCCN1CCCC1	-5	-5	1	4[16.7 µM]	-2	10
COc1ccc(NC(=O)Nc2ccc3c(c2)[C@@H]2C[C@@H](CC(=O)N4CCN(C)CC4)O[C@@H](CO)[C@@H]2O3)cc1	4	-11	3	-5[16.7 µM]	8	-2
CCCCOc1ccc(C(=O)C(CN2CCOCC2)c2ccccc2)cc1 (stereo unspecified)	nt	nt	nt	nt	nt	80*
COCCNc1nc(NCc2ccc(C)cc2C)c2sccc2n1	17	7	2	-13	-10	nt
C[C@@H]1CN([C@@H](C)CO)C(=O)c2cccc(NC(=O)c3nc4ccccc4s3)c2O[C@@H]1CN(C)S(=O)(=O)c1ccc(Cl)cc1	-12	27	3	-15[16.7 µM]	1	5
COc1ccc(/C=N/NC(=O)c2c(C)nc3ccc(Br)cn23)cc1OC	7	0	10*	3	-3	14
SMILES	EWS-Fli inh	PAX8 inh HTS	CFTR F508del cor	Env fusion inh	INS-1E GSIS act	PGC1a acetyl inh
C/C=C/c1ccc([C@H]2[C@@H](CO)N(CC3CCCC3)[C@H]2CNC(=O)NC(C)C)cc1	nt	nt	nt	nt	-2	nt
NS(=O)(=O)c1ccc(Sc2ccccn2)c([N+](=O)[O-])c1	7	4	7	-3	8	3
CC1=CC(=O)c2ccccc2C1=O	-5	2	-4	-14	nt	-2
COc1ccc(/C=N/OCC(=O)Nc2cc(C)on2)cc1OC	0	44	nt	-10	33	-1
CCNC(=O)Nc1ccc2c(c1)C(=O)N(C)[C@H]1CC[C@@H](CC(=O)NCc3cccc(F)c3)O[C@@H]1CO2	10	-16	2	-9[16.7 µM]	12	-3
COc1ccccc1-c1ccc2n(c1=O)C[C@H]1[C@H](CO)[C@@H](C(=O)NC3CCC3)N(C(=O)NC(C)C)[C@@H]21	1	-13	0	nt	-3	nt
COc1ccccc1NC(=S)N(Cc1ccco1)Cc1cc2cc(C)cc(C)c2[nH]c1=O	34	24	10*	42	-4	-27
C[C@@H]1CN([C@@H](C)CO)C(=O)c2cc(NC(=O)CCCCCC(=O)Nc3ccccc3N)ccc2O[C@@H]1CN(C)C	-10	-2	1	nt	-4	7
CN(Cc1ccc(F)cc1)C(=O)c1cccc(S(=O)(=O)N2CCN(c3ccc(F)cc3)CC2)c1	31	37	1	57*	-27	nt
C[C@H]1CN([C@@H](C)CO)S(=O)(=O)c2ccc(C#Cc3ccncc3)cc2O[C@H]1CN(C)C(=O)C1CCCCC1	6	76*	0	27[16.7 µM]	-15	2
COc1ccccc1OCCNC(=O)CCNC(=O)c1ccccc1OC	-3	3	24*	4	4	3
C[C@H]1CCCCO[C@@H](CN(C)Cc2ccc(C(F)(F)F)cc2)[C@@H](C)CN([C@@H](C)CO)C(=O)c2cc(NS(=O)(=O)c3cccs3)ccc2O1	18	96*	0	14[16.7 µM]	-21	-6
Cc1cc(O)c(C(C)C)cc1C1(c2cc(C(C)C)c(O)cc2C)OC(=O)c2ccccc21	29	89*	2	68*	-19	-3
CCCNC(=O)N1CC2(CN(C(=O)CC)C2)c2c(n(C)c3cc(OC)ccc23)[C@@H]1CO	-14	nt	0	-5[16.7 µM]	1	nt
COc1ccc(NC(=O)Nc2cccc3c2O[C@H](CN(C)C(=O)Nc2ccc4c(c2)OCO4)[C@H](C)CN([C@@H](C)CO)C3=O)cc1	-4	nt	0	nt	0	-1
Cc1cc2c(C)cc(=O)[nH]c2cc1NC(=O)CCl	-4	-16	-1	11	-2	nt
COc1ccccc1C(c1c(N)n(C)c(=O)n(C)c1=O)C(C)[N+](=O)[O-] (stereo unspecified)	11	1	0	3	-6	-5
C[C@@H]1CCCCO[C@H](CN(C)C(=O)NC2CCCCC2)[C@H](C)CN([C@H](C)CO)C(=O)c2cc(NC(=O)Nc3ccc(C(F)(F)F)cc3)ccc2O1	4	73*	6	0[16.7 µM]	13	1
CO[C@H]1CN(C)C(=O)c2ccc(NC(=O)NC(C)C)cc2OC[C@@H](C)N(S(C)(=O)=O)C[C@@H]1C	3	-2	0	nt	-4	14
